Reference: ChEMBL document CHEMBL4513216, “Probing the Open Global Health Chemical Diversity Library for Multistage-Active Starting Points for Next-Generation Antimalarials” (ACS Infect Dis, 2020)
Hit rate of the full screen: of about 69,000 compounds, about 8,600 (12%) showed an effect of 50% or more. The list comes from a sample in which strong results are over-represented; it also holds similar structures and randomly drawn compounds.

test system: Plasmodium berghei; assay: Screen against P. berghei liver stage (PbLuc), transformed with Luciferase, at 10uM; assay type: functional, HepG2; conditions: tested at 10 uM

Compound	INHIBITION
CCc1ccc(S(=O)(=O)NCCC(O)c2ccoc2)s1 (centres undefined)	15.4%
Cc1noc(C)c1-c1ccc(C2CCCN2C(=O)c2cnn(C)c2)nc1 (centres undefined)	-32.2%
Cc1oc(-c2nc(C#N)c(NCC(C)C)o2)cc1S(=O)(=O)N1CCCC1	22.6%
CCCNc1ncc(CN2C[C@@H]3CC[C@H]2CN(C2CCOCC2)C3)cn1	1.98%
COc1ccc(C(=O)N2Cc3c(Cn4ccnc4)nn(C)c3C2)cc1	32.4%
Cc1noc(C)c1C1CCCN1C(=O)c1cn2ccsc2n1 (centres undefined)	12.9%
Cc1nc(N)sc1C(=O)N[C@H]1CN(CCO)C[C@@H]1C1CC1	12%
Cc1nc(N2CCCC2)ncc1-c1cc(O)nc(NCC2CCCO2)n1 (centres undefined)	-29.6%
CN(C)C(=O)CN1CCCC1c1nc(N)ncc1-c1ccc(F)cc1 (centres undefined)	34%
COc1ccc(CNC(=O)N2CCOCC2C2CC2)cc1C (centres undefined)	66.7%
CCN(CC1CCCO1)C(=O)Nc1cc(C(N)=O)ccc1OC (centres undefined)	2.3%
Cn1nc2c(c1NC(=O)c1ccc(Cl)s1)CCC2	-57.9%
OCCN1CCCC(c2nccnc2Oc2ccccc2)C1 (centres undefined)	-3.31%
CCC(C)NC(=O)Nc1cccc(OCC#N)c1 (centres undefined)	5.29%
CC1CCCCN1c1nc2c(c(=O)[nH]1)CCN(Cc1ccc(O)cc1)C2 (centres undefined)	10%
c1ccc(Cc2noc(-c3ccc(NCC4CCCCO4)nc3)n2)cc1 (centres undefined)	26%
Cc1nc(C(C)C)sc1C(=O)NCC(C)(C)N1CCOCC1	-20.1%
CCOc1ccc(Cl)c(C(=O)N2CCN(CC(O)CC)CC2)n1 (centres undefined)	14.1%
Cc1ccc(C(=O)Nc2nc(C)no2)cc1	23.7%
Cc1cc(C)c(S(=O)(=O)Nc2c(C)nc(N(C)C)nc2C)cc1C	4.12%
CN1CCCC1c1cncc(C(=O)NCc2ccccc2)n1 (centres undefined)	40.6%
CCCc1nc(C)c(CNc2nc(C)nc3onc(C)c23)s1	81.4%
Cc1ccc(N2CCO[C@H]3CN(Cc4ccoc4)C[C@H]32)nn1	41.6%
CC(C)C(NC(=O)c1cnc(N2CCOCC2)nc1)c1cccs1 (centres undefined)	38.7%
COc1ccccc1CNc1cnn(CC(F)F)c1	14.5%

Compound	INHIBITION
O=S(=O)(C1CC1)N1CCC2(CC1)CC(Oc1cccnc1)CO2 (centres undefined)	26.7%
c1csc(CN2CCn3c(Cn4cncn4)cnc3C2)n1	45.5%
Cn1c(NCc2ccc(C(N)=O)cc2)nc2cc(Cl)ccc21	10.7%
COc1ccccc1-c1cc(C(=O)N(C)C)c2cnn(C)c2n1	-8.9%
CC(C)c1noc(C2CCCN2S(=O)(=O)N2CCCCCC2)n1 (centres undefined)	-31.7%
CC(c1cccnc1)N(C)Cc1cc2cc3c(cc2[nH]c1=O)OCO3 (centres undefined)	27.6%
Cc1ccc(CN2CC[C@H]3CO[C@H](CN(C)C)[C@H]3C2)o1	53.9%
Cc1nc(CN2CCCC(N(C)Cc3c(C)noc3C)C2)no1 (centres undefined)	58%
c1ccc(NC[C@@H]2CCC[C@@H]3CN(Cc4csnn4)C[C@@H]32)nc1	15.9%
CNc1cc(N2CCCC2CNCc2cnc(C)s2)ncn1 (centres undefined)	7.61%
Cc1cc(CN(C)C(=O)CC(C)C)no1	-7.93%
O=C(NCCc1cc(N2CCOCC2)nc(N2CCCC2)n1)C1CC1	15.548%
Cc1nnc(N2CCOC(C)(C(=O)N(C)C)C2)c2ccccc12 (centres undefined)	-9.51%
Cc1cnn(CC2CCCCN2Cc2cnc(C)s2)c1 (centres undefined)	-7.05%
CC(=O)N1CC2(CCN(C(=O)c3ccc4c(c3)OCCO4)CC2)C1	-38.1%
Cc1cc(C2CCCN(C(=O)c3ccc(Cl)o3)C2)n[nH]1 (centres undefined)	42.9%
Cc1ccc(-n2cc(C(=O)N3CCCC(n4cccn4)C3)nn2)cc1 (centres undefined)	-2.19%
Cc1cc(CN2C[C@@H]3CC[C@H]2CN(Cc2[nH]cnc2C)C3)on1	62.1%
COC[C@H]1CC[C@H]2[C@H](CCN2S(=O)(=O)c2ccccc2)O1	4.68%
CC(C)NC(=O)C1CN(C(=O)COc2ccccc2)CC12CCOCC2 (centres undefined)	24.1%
COc1ccc(S(=O)(=O)N2CCc3ccc(F)cc32)cc1C(=O)O	15.3%
CCCc1n[nH]c(C2CN(C(=O)CCn3nc(C)cc3C)CCO2)n1 (centres undefined)	34.6%
CC1CCN(c2cc(CCC3CCCN3)ncn2)CC1 (centres undefined)	34%
Cn1ccnc1CN1CCC(CNS(=O)(=O)c2cccnc2)C1 (centres undefined)	58.3%
Cc1cc(C)nc(N2CCC(c3c(C(N)=O)sc4ccccc34)C2)n1 (centres undefined)	-14.2%

Compound	INHIBITION
Cc1ncc(CNCC2CCC(C(N)=O)CC2)n1-c1ccccc1 (centres undefined)	30.8%
O=C(C1CCCN(c2nc3ccccc3cc2CO)C1)N1CCCC1 (centres undefined)	61.9%
CN(CC1CCCCO1)S(=O)(=O)c1cccc(C(=O)N2CCOCC2)c1 (centres undefined)	1.19%
NC(=O)C1CCN(Cc2cc3c(cc2Br)OCCO3)C1 (centres undefined)	71.3%
COCCO[C@H]1CCN(Cc2cccs2)[C@H]1Cc1cccnc1	32.7%
OCCN1CCOC2(CCCN(c3cccc(F)c3)C2)C1 (centres undefined)	43.8%
CCCc1n[nH]c(C2CN(C(=O)c3cccnc3N(C)C)CCO2)n1 (centres undefined)	16.9%
CCCC(C)C(=O)NCc1cn2cc(Br)ccc2n1 (centres undefined)	-19%
COc1ccc(-c2cc(C3CCCCCN3S(=O)(=O)N(C)C)on2)cc1 (centres undefined)	55.2%
CCS(=O)(=O)N1CCC(c2nn(CCN(C)C)c3ncccc23)C1 (centres undefined)	9.63%
COc1ccc(C)cc1C(=O)N1C[C@@H](CN(C)CCO)[C@@H](CO)C1	56.9%
CC(C)COC[C@@H]1CC[C@H]2[C@H](CCN2C(=O)c2ccncc2F)O1	13.5%
O=C(NCC(F)(F)F)C1CSCN1S(=O)(=O)c1cccc(F)c1 (centres undefined)	-16.6%
O=S(=O)(NCCCN1CCCC1)c1cc(F)cc(F)c1	71.3%
CN(Cc1cnccn1)C(=O)c1ccnc(OC2CCC2)c1	36.3%
O=C(CCCNC(=O)NCC1CCCO1)Nc1ccc(Cl)cc1 (centres undefined)	25.8%
CNC(=O)[C@@H]1CN(C(=O)C(C)C)C[C@H]1c1ccnc(N2CCCC2)n1	21.7%
CCN1C(=O)CC(c2ccccc2)C12CCN(CC1CCOCC1)CC2 (centres undefined)	43.2%
CC(C)Nc1nc(N2CCOCC2)nc2c1CN(CC(=O)N(C)C)CC2	20.5%
CCCN(CCOC)c1nc(C)nc2sccc12	53.9%
COc1cccc(COc2nc(C(C)C)no2)c1	17.4%
Cc1ccnc(C(NC(=O)c2ccc(O)nc2C)C2CC2)n1 (centres undefined)	2.65%
Cc1nc(C(F)(F)F)nc(N2CCC3(CC2)CC(C(=O)O)N(C)C3)c1C (centres undefined)	47.2%
O=C1CO[C@@H]2CN(C3CCOCC3)C[C@H]2N1Cc1cccc(F)c1	25.2%
